Assay [1] has as its system S. cerevisiae SK1 pCDA2-eGFP (USY613), sporulating. The assay is described as follows: CDA2-GFP sporulation assay sensitivity score (z-score vs DMSO controls); higher = stronger inhibition of sporulation, active = hit call of the paper.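 Note: active if sensitivity score above 5.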
Assay [2] deals with S. cerevisiae AD1-9 (efflux-pump deficient), vegetative growth in YPD. Put plainly: growth sensitivity score (doubling time z-score vs DMSO controls); higher = slower growth, strongly negative scores also mark growth inhibition (complete suppression), active = hit call of the paper. In short, it runs like this:
(§1)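 Rich medium in microtiter plates was seeded with Saccharomyces cerevisiae strains BY4741 and AD1-9 at an OD600 of 0.065, and compounds were added as a 1:100 dilution of DMSO stock. A Tecan GENios reader recorded optical density every 15 min for 24 hours, with eight solvent-only wells in each experiment. Average doubling time was the time to reach a set generation point divided by generation number. The growth sensitivity score was the compound mean minus the solvent-only mean, divided by the solvent-only standard deviation.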

Assay [3] has as its system S. cerevisiae BY4741 (wild-type), vegetative growth in YPD. The assay is described as above. In short, it runs like this:
as §1

Each structure is given as a SMILES string. Where a name gives a salt, the structure may show the parent alone.

For `CC(COc1ccccc1Cc1ccccc1)N1CCCCC1` (stereo unspecified) [Benproperine phosphate] (stock concentration (mM, diluted 1:100): 10), the “CDA2-GFP sporulation assay sensitivity score” value in assay [1] was 0.55 (inactive). For the same molecule, the growth sensitivity score was 3.29 (active) in assay [2] and 6.41 (active) in assay [3].
The corresponding values for `CNCC[C@@H](Oc1ccccc1C)c1ccccc1` [Atomexetine hydrochloride] (stock concentration (mM, diluted 1:100): 8.7) are 0.57 (inactive), 5.57 (active) and 0.06 (inactive).
The corresponding values for `CCOC(=O)[C@H](CCc1ccccc1)N[C@H]1CCc2ccccc2N(CC(=O)O)C1=O` [Benazepril hydrochloride] (stock concentration (mM, diluted 1:100): 9.2) are -1.49 (inactive), 1.33 (inactive) and 1.72 (inactive).
As for `CCOC(=O)c1ncn2c1CN(C)C(=O)c1cc(F)ccc1-2` [Flumazenil] (stock concentration (mM, diluted 1:100): 10), in assay [1], the “CDA2-GFP sporulation assay sensitivity score” value was 1.01 (inactive). Further, the growth sensitivity score is -0.24 (inactive) in assay [2] and 1.4 (inactive) in assay [3].
The corresponding values for `CN1CCC(=C2c3ccccc3C=Cc3ccccc32)CC1` [Cyproheptadine hydrochloride] (stock concentration (mM, diluted 1:100): 10) are 14 (active), 9.58 (active) and 3.38 (active).
Taken in the same sequence, the figures for `CC[C@H](C)C(=O)O[C@H]1CCC=C2C=C[C@H](C)[C@H](CC[C@@H]3C[C@@H](O)CC(=O)O3)[C@H]21` [Mevastatin] (stock concentration (mM, diluted 1:100): 10) were 0.51 (inactive), 130 (active) and 2.89 (active).
In the case of `CNCCCC12CCC(c3ccccc31)c1ccccc12` [Maprotilline hydrochloride] (stock concentration (mM, diluted 1:100): 10), in assay [1], the “CDA2-GFP sporulation assay sensitivity score” value is 0.21 (inactive). For the same molecule, the values for the growth sensitivity score in assay [2] and in assay [3] were 86.6 (active) and 2.3 (active), respectively.
On to `C[N+]1(C)CCC(OC(=O)C(O)(c2ccccc2)C2CCCC2)C1` (stereo unspecified) [Glycopyrrolate] (stock concentration (mM, diluted 1:100): 10), for which the “CDA2-GFP sporulation assay sensitivity score” value in assay [1] is 1.55 (inactive). The growth sensitivity score in assay [2] was -0.14 (inactive); in assay [3], -0.04 (inactive).
As for `Cc1c(OCC(F)(F)F)ccnc1C[S+]([O-])c1nc2ccccc2[nH]1` (stereo unspecified) [Lansoprazole] (stock concentration (mM, diluted 1:100): 10.1), in assay [1], the “CDA2-GFP sporulation assay sensitivity score” value is 14.2 (inactive). Moreover, the results for the growth sensitivity score in assay [2] and in assay [3] were 2.67 (active) and 1.37 (inactive), respectively.
Taken in the same sequence, the figures for `Nc1ccn([C@@H]2CS[C@H](CO)O2)c(=O)n1` [Lamivudine] (stock concentration (mM, diluted 1:100): 9.9) were 1.14 (inactive), -1.68 (inactive) and -0.39 (inactive).
The corresponding values for `O=C1CN2Cc3c(ccc(Cl)c3Cl)N=C2N1` [Anagrelide hydrochloride] (stock concentration (mM, diluted 1:100): 8.8) are 3.77 (inactive), -1.22 (inactive) and -2.21.
With `COc1ccc2c3c1O[C@H]1C[C@@H](O)C=C[C@@]31CCN(C)C2` [Galanthamine] (stock concentration (mM, diluted 1:100): 8.8), the “CDA2-GFP sporulation assay sensitivity score” value in assay [1] was -0.36 (inactive). Also, the growth sensitivity score in assay [2] was -1.27 (inactive); in assay [3], 0.11 (inactive).
Taken in the same sequence, the figures for `COc1c(N2C[C@@H]3CCCN[C@@H]3C2)c(F)cc2c(=O)c(C(=O)O)cn(C3CC3)c12` [Moxifloxacin hydrochloride] (stock concentration (mM, diluted 1:100): 9.2) were 2.59 (inactive), 22.4 (active) and 0.08 (inactive).
Taken in the same sequence, the figures for `Cc1nccn1CC1CCc2c(c3ccccc3n2C)C1=O` (stereo unspecified) [Ondansetron hcl] (stock concentration (mM, diluted 1:100): 8.9) were -0.41 (inactive), -1.11 (inactive) and -0.22 (inactive).
Taken in the same sequence, the figures for `CN(C)CC[C@@H](c1ccc(Br)cc1)c1ccccn1` [Dexbrompheniramine maleate] (stock concentration (mM, diluted 1:100): 7.3) were -1.63 (inactive), -0.16 (inactive) and -1.48 (inactive).
`CN1CCN(C2=Nc3ccccc3Oc3ccc(Cl)cc32)CC1` [Loxapine succinate] (stock concentration (mM, diluted 1:100): 11): in assay [1], the “CDA2-GFP sporulation assay sensitivity score” value was 2.27 (inactive). The growth sensitivity score in assay [2] was 6.01 (active); in assay [3], 1.9 (inactive).
Take `CC=CC(=O)N(CC)c1ccccc1C` [Crotamiton] (stock concentration (mM, diluted 1:100): 10.3): the “CDA2-GFP sporulation assay sensitivity score” value in assay [1] is 2.32 (inactive). Moreover, the growth sensitivity score in assay [2] was 0.99 (inactive); in assay [3], -0.07 (inactive).

For the origin of these results see the supplement of paper PMC3414501.
